Measured values: PubChem BioAssay AID1259336 (Sattelle Laboratory, UCL Respiratory, Division of Medicine, …, 2017)
Unmarked numbers belong to inactive results. Activity calls are given as the source filed them. Cut-off read from the data, not from the text of the source: active = log2 fold change growth below about -1.8; inactive = the rest.

Test: C. elegans growth inhibition, whole organism, log2 fold change (AID 1259336);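 note: growth scored by imaging after five days at 20 °C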
Settings: anthelmintic screen, active compounds read low

SMILES	log2 fold change growth
Cc1cc(C2=NO[C@](c3cc(Cl)c(F)c(Cl)c3)(C(F)(F)F)C2)ccc1C(=O)NCc1ccc2c(c1)C(C)(C)OB2O	-0.268
Cc1cccc(C(=O)Nc2ccnc(N(C)C3CCN(CC(C)C)CC3)c2)c1	0.418
Cc1nn(Cc2ccccc2)c(Cl)c1C(=O)NC1CCCCCC1	0.0333
Nc1c2c(nc3sc4c(c13)CCCC4)CCCC2	-0.177
CO/C=C(\C(=O)OC)c1ccccc1Oc1cc(Oc2ccccc2C#N)ncn1	-0.352
O=C1O[C@@H](CO)CN1c1cc(F)c(C2=CCN(Cc3ccccc3)CC2)c(F)c1	0.141
O=C1O[C@@H](COc2ccon2)CN1c1cc(F)c(C2=CCN(Cc3ccccc3)CC2)c(F)c1	0.114
CC1COC(Cn2cncn2)(c2ccc(Oc3ccc(Cl)cc3)cc2Cl)O1 (centres undefined)	-0.72
CO/N=C(/C(=O)OC)c1ccccc1CO/N=C(/C)c1cccc(C(F)(F)F)c1	-0.187
Cc1nn(C)c(C)c1NS(=O)(=O)c1c(Cl)cc(-c2ccnc(N3CCNCC3)c2)cc1Cl	-0.0922
CCc1nn(C)c(C(=O)NCc2ccc(Oc3ccc(C)cc3)cc2)c1Cl	-10.9 (active)
CC(C)(C)C(O)C(Oc1ccc(-c2ccccc2)cc1)n1cncn1 (centres undefined)	-0.263
CO[C@@H]1CN(c2ccc(C#CC3(O)CN4CCC3CC4)c(Cc3ccccc3)n2)C[C@H]1O (some centres undefined)	-0.086
CC1(C)OB(O)c2ccc(C3=NO[C@](c4cc(Cl)c(F)c(Cl)c4)(C(F)(F)F)C3)cc21	-2.88
